# Screens deposited in PubChem BioAssay by The Scripps Research Institute Molecular Screening Center.
# The list is not random: actives were taken first. Their share in the collection is about 3.5%.
# FBW7 act – FBW7 E3 ligase activators, primary screen, biochemical, AlphaScreen, human. AlphaScreen FBW7–phospho-cyclin E peptide binding, activator screen. 650,000 compounds, 0.13% hits. normalized activity (activation), % at 26.1 µM; in the data active means normalized activity above about 1.9%;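 further: purified mutant Fbw7 with reduced substrate affinity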
# MITF primary – MITF inhibitors, primary screen, biochemical, AlphaScreen, human; Microphthalmia-associated transcription factor (Homo sapiens), O75030; AlphaScreen MITF homodimerization, bead proximity signal; inhibition, % at 2.6 µM; 650,000 compounds, 0.91% hits; in the data active means inhibition above about 50%;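 further: 0% = vehicle wells with protein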
# TEAD-YAP block – TEAD-YAP interaction inhibition, primary screen, TEAD-YAP interaction inhibitor project, luminescence, HEK-TIYL cells | TEAD-Gal4/YAP UAS-luciferase luminescence | inhibition, % at 9.12 µM | 640,000 compounds, 1.4% hits | AID 1259422, 2018; in the data active means inhibition above about 32%;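 further: 0% = median of test compound wells and 100% = reference inhibitor wells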
# GPR151 ag – activators of human GPR151, primary screen, cell-based, PathHunter beta-arrestin, luminescence; G-protein coupled receptor 151 (Homo sapiens), Q8TDV0; 650,000 compounds, 1% hits; activation, % at 11.2 µM; PathHunter beta-arrestin GPR151 cells; AID 1508602, 2020; in the data active means activation above about 4.9%;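 further: 0% = median of compound wells and 100% = cells with positive control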
# Target sequence (Q8TDV0 whole entry, looked up): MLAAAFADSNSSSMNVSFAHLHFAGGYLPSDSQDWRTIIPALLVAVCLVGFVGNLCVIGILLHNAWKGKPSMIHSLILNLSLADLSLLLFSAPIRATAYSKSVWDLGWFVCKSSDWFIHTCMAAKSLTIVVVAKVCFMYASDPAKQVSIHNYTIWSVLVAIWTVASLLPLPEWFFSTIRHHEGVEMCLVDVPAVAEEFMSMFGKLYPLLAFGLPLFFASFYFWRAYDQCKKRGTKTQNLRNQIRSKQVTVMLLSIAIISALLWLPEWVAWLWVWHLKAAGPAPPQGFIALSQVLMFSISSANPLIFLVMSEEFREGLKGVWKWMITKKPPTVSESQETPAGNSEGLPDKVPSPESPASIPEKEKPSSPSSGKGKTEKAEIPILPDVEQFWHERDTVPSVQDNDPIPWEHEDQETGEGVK
# An asterisk follows results filed as active.
SMILES,FBW7 act,MITF primary,TEAD-YAP block,GPR151 ag
CC1=NN(c2nc(-c3cccc([N+](=O)[O-])c3)cs2)C(=O)/C1=C\c1ccc(N(C)C)cc1,0,-1,13,0
CCCCN(CCCNC(=O)c1c(C)cc(=O)oc1C)c1ccccc1,0,15,-23,2
CCOc1ccc(OCC)c(NS(=O)(=O)c2c[nH]c(C(=O)OC)c2)c1,0,-7,53*,-1
CC(C)(C)c1ccc(C(=O)Nc2cc(C(=O)NCc3cccc(Cl)c3)ccc2N2CC3CC(C2)c2cccc(=O)n2C3)cc1 (centres undefined),0,12,20,0
Cc1[nH]c2ccccc2c1C(=O)CCl,2.3*,18,5,-2
CC(C)n1cnc2c(Nc3ccc(N4CCOCC4)cc3)nc(Nc3ccccn3)nc21,0,-2,33*,1
COC(=O)CN(c1ccc(C)cc1)S(=O)(=O)c1c(C)[nH]c(=O)[nH]c1=O,0,6,2,2
O=C(NCc1cccnc1)c1cccc(OC2CCN(Cc3ccsc3)CC2)c1,0,9,3,-1
Cc1ccc(CN2CCc3c(nc(N4CC(C)OC(C)C4)[nH]c3=O)C2)cc1 (centres undefined),1,-8,0,-1
C=CCNC(=O)CCc1nc(-c2ccc(C(C)(C)C)cc2)no1,0,5,35*,-1
Cc1ccccc1/C=C1\SC(=Nc2ccccc2Cl)NC1=O,0,-3,45*,0
CN1/C(=C\C(C[N+](=O)[O-])c2ccc3c(c2)OCO3)C(C)(C)c2ccccc21 (centres undefined),0,8,49*,0
CC(=O)NC(C(=O)N1CCN(c2cccc(C)c2C)CC1)C(C)C (centres undefined),0,-5,6,-1
COc1ccc(CNC(=O)Cc2nn(C)c(=O)c3ccccc23)cc1,0,7,38*,0
c1ccc(C(CCn2ccnc2)Nc2nncc(-c3ccc4c(c3)OCO4)n2)cc1 (centres undefined),0,6,45*,-1
c1cnn(Cc2ccc(Nc3nccc(-c4cncc(N5CCOCC5)c4)n3)cc2)c1,0,7,65*,1
CCOc1ccc(NC(=O)c2oc3ccccc3c2NC(=O)c2ccco2)cc1,2.6*,1,5,0
OC(c1cn2cc(-c3ccccc3)nc2s1)(C(F)(F)F)C(F)(F)F,0,-4,55*,-8
Oc1c(C(Nc2nccs2)c2ccccc2)ccc2cccnc12 (centres undefined),-1,24,70*,0
COc1ccc(OC)c(NC(=O)c2c(Cl)nc(Cl)c(Cl)c2Cl)c1,0,-5,64*,-1
CCCC1=C(C(=O)OCC)C(c2cccc([N+](=O)[O-])c2)n2ncnc2N1 (centres undefined),0,11,33*,-1
O=C(N/N=C\c1ccc(O)cc1O)c1cnccn1,-1,79*,-6,-1
COc1ccc(C2C(C#N)=C(N)N(c3ccc(Cl)cc3)C3=C2C(=O)CCC3)cc1 (centres undefined),0,8,-2,1
Oc1c(C(Nc2nccs2)c2ccc(F)cc2)ccc2cccnc12 (centres undefined),-2,22,43*,-1
Fc1ccc(Nc2nc3nonc3nc2Nc2ccccc2F)cc1,0,-2,83*,3
SMILES,FBW7 act,MITF primary,TEAD-YAP block,GPR151 ag
CC(=O)c1cccc(-c2nc(NCCN(C(C)C)C(C)C)c3ncn(-c4ccsc4)c3n2)c1,0,3,49*,-1
CCCOC(=O)c1cccc(NC(=O)COc2ccccc2Cl)c1,0,4,45*,-2
C[C@H]1C(=O)N(C)CCN1C(=O)c1cc(COc2cccc3cnccc23)on1,0,-10,36*,2
CN1CCN(c2cccc(-c3ccnc(Nc4ccc(-n5ccnn5)cc4)n3)c2)CC1,0,9,68*,-1
CCOC(=O)c1c(C)[nH]c(C)c1C(=O)COC(=O)c1ccc(O)cc1,0,8,-1,-1
FC(F)(F)c1ccc(Cn2cnc3c(NCc4cccnc4)nc(Cl)nc32)cc1,0,-7,-12,-1
Fc1cncc(-c2ccnc(Nc3ccc(-c4cnn(CCN5CCOCC5)c4)cc3)n2)c1,0,10,-4,2
Cc1ccc(-c2nc(CSCC(=O)N3CCN(C(=O)c4ccco4)CC3)c(C)o2)cc1,0,1,-9,0
O=C(Nc1nc2ccccc2[nH]1)c1cccc(Br)c1,0,8,-27,-2
O=C(Nc1nc(-c2cccs2)cs1)c1ccc(Br)cc1,0,-14,-25,0
Cc1c(Cl)cccc1-n1c(SCc2ccccc2Cl)nc2[nH]ncc2c1=O,0,11,-8,2
Cc1cccc(C)c1NC(=O)C(c1ccc(Cl)cc1)N(Cc1ccco1)C(=O)c1ccc(-n2cnnn2)cc1 (centres undefined),0,-1,41*,1
CN(C)c1ccc(C(=NO)c2ccc(N(C)C)cc2)cc1,0,8,21,0
N#CC1=C(N)N(c2ccc(Br)cn2)C2=C(C(=O)CCC2)C1c1ccc(Br)s1 (centres undefined),0,10,-1,0
Cn1cccc(C(=O)Nc2ccc(-c3cn4c(n3)SCC4)cc2)c1=O,0,7,-15,-7
Cc1ccccc1C(=O)N/N=C/c1cccc(O)c1O,-1,26,59*,0
COC(=O)c1cc(OC)c(OC)cc1NC(=S)Nc1ccccc1,0,2,1,-2
O=C(NC1CC1)c1ccc(-c2nc(NCCc3ccc(O)cc3)c3ncn(-c4ccccc4)c3n2)cc1,0,-3,56*,-1
OCCNc1nc(Nc2ccc3ncccc3c2)nc2c1ncn2-c1ccccc1,0,19,45*,-1
CCc1cccc(OCC(=O)Nc2ccccc2C(=O)O)c1,1,9,-27,-1
N#CC1=C(N)Oc2cc(N)ccc2C1C1CCCCC1 (centres undefined),0,-2,46*,2
CCOc1ccc(NC(=O)CN2C(=O)C(C)SC(C)C2=O)cc1 (centres undefined),0,4,1,3
CC1(C)S[C@@H]2[C@H](NC(=O)[C@H](C(=O)O)c3cccs3)C(=O)N2[C@H]1C(=O)O,0,-17,-3,1
CC(C)c1cc(C(=O)Nc2cccc(O)c2)no1,0,12,81*,-4
Clc1ccc(CNc2ncnc3sccc23)cc1,0,-3,52*,1
SMILES,FBW7 act,MITF primary,TEAD-YAP block,GPR151 ag
N#Cc1ccc(OCC(=O)NN=C2CCCC2)cc1,0,15,0,1
CCOC(=O)CN1CCN(c2ccc(Br)cn2)CC1,0,-8,44*,-1
CC(=O)Nc1ccc(-c2csc(NC(=O)CCCOc3ccc(C(C)=O)cc3)n2)cc1,0,11,27,0
CC1=NN(c2nc3ccccc3s2)C(=O)/C1=C(\C)N(C)C,0,5,43*,-10
CCCN(C(=O)NCc1noc2ccccc12)c1ccccc1C,0,13,-20,-2
COCCN(CCOC)S(=O)(=O)c1ccc(C(=O)Nc2nc3ccc4sc(C)nc4c3s2)cc1,0,10,-4,-1
O=C(CSc1ccc(-c2cccnc2)nn1)NCc1ccccc1Cl,0,-10,-3,-1
CC(=O)Nc1nonc1-c1nc2ccccc2n1Cc1c(F)cccc1Cl,0,3,-6,-1
